This note sets out measurements from PubChem BioAssay (Tox21).

Test [1] is described as follows: qHTS assay to test for compound auto fluorescence at 535 nm (green) in HEK293 cells (AID 720680). A general note: Quantitative high-throughput screening tests each substance at several concentrations.
Test [2] is described as follows: qHTS assay to test for compound auto fluorescence at 460 nm (blue) in HEK293 cell free culture (AID 720681). The essentials: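 Test compounds were pinned into cell-free culture medium (DMEM with 10% FBS) and fluorescence was read directly at Ex/Em 405/460 nm. Signals were expressed as fluorescence equivalents of triamterene, with DMSO vehicle as control.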
Test [3] is described as follows: qHTS assay to test for compound auto fluorescence at 535 nm (green) in HEK293 cell free culture (AID 720682). The essentials: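 Intrinsic compound fluorescence is measured in culture medium containing 10% FBS, with excitation at 485 nm and detection at 535 nm, referenced to fluorescein.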
Test [4] can be described thus: qHTS assay to test for compound auto fluorescence at 590 nm (red) in HEK293 cell free culture (AID 720683). The essentials:
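Tox21 10K library compounds were pinned into cell-free DMEM with 10% FBS and fluorescence was read at excitation 540 nm. Activity is expressed as Rose Bengal sodium equivalency.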

Test [5] can be described thus: qHTS assay to test for compound auto fluorescence at 590 nm (red) in HepG2 cell free culture (AID 720684). The essentials: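 Measured in medium alone (MEM containing 10% FBS) following pintool addition of compound; emission at 590 nm with 540 nm excitation, referenced to Rose Bengal sodium.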
Test [6] is described as follows: qHTS assay to test for compound auto fluorescence at 460 nm (blue) in HepG2 cell free culture (AID 720685). The essentials:
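Compound (23 nL) or DMSO pinned into cell-free MEM with 10% FBS; blue fluorescence read at 405/460 nm excitation/emission, expressed as auto-fluorescence equivalency to triamterene.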

The nature of test [7]: qHTS assay to test for compound auto fluorescence at 535 nm (green) in HepG2 cell free culture (AID 720686).
The nature of test [8]: qHTS assay to test for compound auto fluorescence at 460 nm (blue) in HepG2 cells (AID 720687). The essentials:
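Cells (2,000/well in MEM with 10% FBS) attached overnight at 37 C, then were exposed to compound or DMSO for 1 hr at 37 C, 5% CO2. Fluorescence read at Ex/Em 405/460 nm, expressed as triamterene-equivalent signal.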

The target of test [9] is Glucocorticoid receptor (Homo sapiens) (UniProt P04150). Briefly: qHTS assay to identify small molecule agonists of the glucocorticoid receptor (GR) signaling pathway (AID 720691; active means well fitted activation curve with a large enough effect in the signal ratio in the repeat runs, not every such curve was filed as active; the % refers to the signal ratio). The essentials: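 GR-bla HeLa cells carrying a GRE-driven beta-lactamase reporter, exposed to compounds for 18 h at 37 C. Reporter activation read as fluorescence after 2 h with LiveBLAzer B/G FRET substrate at room temperature.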
Chain of Glucocorticoid receptor (Homo sapiens) (P04150 whole entry, looked up): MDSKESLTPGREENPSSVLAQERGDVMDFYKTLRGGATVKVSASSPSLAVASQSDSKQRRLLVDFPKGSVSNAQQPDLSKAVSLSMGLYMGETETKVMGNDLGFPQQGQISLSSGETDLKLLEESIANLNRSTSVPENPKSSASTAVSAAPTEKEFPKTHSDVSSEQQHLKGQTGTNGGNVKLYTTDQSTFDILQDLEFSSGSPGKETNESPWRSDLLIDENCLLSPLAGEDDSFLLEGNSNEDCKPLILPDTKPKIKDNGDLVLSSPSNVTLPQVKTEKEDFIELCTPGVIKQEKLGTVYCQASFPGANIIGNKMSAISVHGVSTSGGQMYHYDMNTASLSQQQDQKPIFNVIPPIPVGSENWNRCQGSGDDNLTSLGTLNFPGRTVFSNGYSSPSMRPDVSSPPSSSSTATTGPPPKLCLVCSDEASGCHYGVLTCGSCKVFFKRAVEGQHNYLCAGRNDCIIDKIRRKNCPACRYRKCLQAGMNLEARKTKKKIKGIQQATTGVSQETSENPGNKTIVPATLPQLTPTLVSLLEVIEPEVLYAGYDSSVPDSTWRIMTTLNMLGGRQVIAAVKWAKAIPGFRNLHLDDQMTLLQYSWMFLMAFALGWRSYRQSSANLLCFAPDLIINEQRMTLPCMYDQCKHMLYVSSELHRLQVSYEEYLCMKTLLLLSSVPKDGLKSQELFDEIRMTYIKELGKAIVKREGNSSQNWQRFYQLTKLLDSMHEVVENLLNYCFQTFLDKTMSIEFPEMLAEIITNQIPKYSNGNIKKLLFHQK

For test [10] the target is unchanged. Briefly: qHTS assay to identify small molecule antagonists of the glucocorticoid receptor (GR) signaling pathway (AID 720692; active means well fitted inhibition curve with a large enough effect in the signal ratio in the repeat runs, not every such curve was filed as active; the % refers to the signal ratio; further: potency means the concentration at half of the fitted maximal effect). The essentials:
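GR-bla HeLa cells carrying a GRE-driven beta-lactamase reporter received compound after 4 h plating, then dexamethasone (5 nM final). After 18 h at 37C, the FRET substrate was loaded for 2 h at room temperature and fluorescence read.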

A number with no mark means an inactive call. Results filed as inconclusive are left out. Calls of active or inactive are those of the source. Unless noted, the call rests on the fitted dose curve; in most records, active means well fitted curve in the direction sought with a large enough effect in the repeat runs; inconclusive means weak or mixed curves; inactive means flat fitted curve, though single readings scatter.

As for `CC(=O)C(C)(C)C`, the result in test [1], in test [2], in [3], in [4], in test [5] and in test [6] was inactive. Moreover, the result in test [7], in [8] and in test [9] was inactive. For the same compound, the Potency result in test [10] is “inactive”.
As to `CN(N=O)c1ccc([N+](=O)[O-])cc1`, the compound was classed as inactive in test [1], in test [2], in test [3], in test [4], in [5] and in [6]. The compound was called inactive in test [7], in [8] and in [9]. For the same compound, the Potency entry in test [10] is “inactive”.
For the compound `NC(=O)C(Cl)(Cl)Cl`, the outcome in [1], in [2], in test [3], in [4], in test [5] and in [6] was inactive. Further, in test [8], the call was inactive.
As for `CC(c1ccc(O)cc1)(c1ccc(O)cc1)c1ccc(O)cc1`, the compound was called inactive in [1], in test [2], in test [3], in [4], in test [5] and in test [6]. In addition, the compound was called inactive in [7] and in test [8]. For the same compound, in test [10], the Potency is 19.5 µM (active).
With `O=C(Nc1ccccc1)Nc1ccnc(Cl)c1`, the outcome in test [1], in test [2], in [3], in test [4], in [5] and in [6] was inactive. Further, the call in [7] and in test [8] was inactive. Also, the Potency in [10] was 54.9 µM (active).
`CCOP(O)OCC`: the compound was classed as inactive in [1], in test [2], in test [3], in test [4], in [5] and in test [6]. For the same compound, the outcome in [7], in test [8] and in test [9] was inactive. Further, the Potency entry in test [10] was “inactive”.
Regarding `CCCN(CC1CC1)c1c([N+](=O)[O-])cc(C(F)(F)F)cc1[N+](=O)[O-]`, the compound was classed as inactive in test [1], in test [2], in test [3], in [4], in test [5] and in test [6]. Also, the outcome in [7], in [8] and in test [9] was inactive. Besides, the Potency entry in test [10] was “inactive”.
`O=C(O)C(F)(F)C(F)(F)C(F)(F)C(F)(F)C(F)(F)C(F)(F)C(F)(F)C(F)(F)C(F)(F)F`: the call in test [1], in test [2], in [3], in [4], in test [5] and in test [6] was inactive. Besides, the outcome in test [7], in test [8] and in test [9] was inactive. Also, the Potency result in test [10] is “inactive”.
Consider `CCOP(=O)(OCC)O/C(=C/Cl)c1ccc(Cl)cc1Cl`, for which the outcome in test [1], in test [2], in test [3], in test [4], in [5] and in test [6] was inactive. In addition, the result in test [7], in [8] and in [9] was inactive. Also, the Potency in test [10] is 49 µM (active).
For the compound `CC(C)N(C(=O)COc1nnc(C(F)(F)F)s1)c1ccc(F)cc1`, the outcome in [1], in [2], in [3], in test [4], in [5] and in test [6] was inactive. Also, the outcome in test [7], in test [8] and in test [9] was inactive. The Potency in test [10] was 49 µM (active).
As to `COc1cc(Cl)c(OC)cc1Cl`, the outcome in [1], in [2], in test [3], in test [4], in test [5] and in test [6] was inactive. In addition, the compound was called inactive in [7], in test [8] and in [9]. In [10], the Potency entry is “inactive”.
For `O=C(NC(=O)c1c(F)cccc1F)Nc1ccc(OC(F)(F)C(F)OC(F)(F)F)c(Cl)c1` (configuration not stated), the compound was classed as inactive in test [1], in test [2], in [3], in test [4], in test [5] and in test [6]. Moreover, the outcome in test [7] and in test [8] was inactive. The Potency entry in test [10] was “inactive”.
Consider `CCCCOC(=O)c1ccccc1C(=O)OCc1ccccc1`, for which the result in test [1], in [2], in test [3], in [4], in test [5] and in test [6] was inactive. Moreover, the outcome in [7], in [8] and in test [9] was inactive. For the same compound, the Potency result in test [10] was “inactive”.
As for `CCCC(=O)Cl`, the call in test [1], in [2], in [3], in test [4], in test [5] and in test [6] was inactive. For the same compound, the outcome in test [7], in test [8] and in test [9] was inactive. In addition, in [10], the Potency entry is “inactive”.
As for `COC(N)=O`, the compound was classed as inactive in [1], in [2], in test [3], in test [4], in [5] and in [6]. Moreover, the compound was classed as inactive in [7], in test [8] and in test [9]. The Potency entry in test [10] was “inactive”.
For the compound `Brc1ccccc1`, the compound was called inactive in test [1], in [2], in test [3], in test [4], in [5] and in [6]. For the same compound, the call in [7], in test [8] and in [9] was inactive. Moreover, the Potency entry in test [10] is “inactive”.
Turning to `OC(c1ccc(Cl)cc1)(c1ccc(Cl)cc1)c1cccnc1`, the compound was called inactive in test [1], in test [2], in test [3], in test [4], in test [5] and in test [6]. Also, the result in test [7] and in test [8] was inactive. For the same compound, in test [10], the Potency was 49 µM (active).
For `N#CCC#N`, the result in test [1], in test [2], in [3], in [4], in test [5] and in test [6] was inactive. Besides, the outcome in test [7] and in [8] was inactive. For the same compound, the Potency entry in test [10] is “inactive”.
As for `CCOC(=O)COc1cc(-c2nn(C)c(OC(F)F)c2Cl)c(F)cc1Cl`, the compound was called inactive in test [1], in [2], in test [3], in [4], in [5] and in [6]. The compound was called inactive in test [7], in test [8] and in test [9]. In addition, the Potency result in [10] was “inactive”.
Consider `Brc1ccc(Oc2ccccc2)cc1`, for which the call in test [1], in test [2], in [3], in test [4], in test [5] and in [6] was inactive. Also, the compound was called inactive in test [7], in test [8] and in test [9]. Moreover, in test [10], the Potency entry was “inactive”.
